# Measured values: the supplement of paper PMC4466140
# Columns and labels:
# Assay in all cases: SPOT peptide array binding signal intensity (averaged, normalized) (arbitrary units (background-subtracted, floor 0; scale differs between SH3 domains)); higher = stronger binding of the SH3 domain to the peptide
# AgAbp1 = target: AgAbp1
# Procedure: (§1)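 GST-tagged SH3 domains from S. cerevisiae (Sc), A. gossypii (Ag), C. albicans (Ca) and S. pombe (Sp) were incubated at 10 ug/ml overnight at 4 C on cellulose SPOT membranes carrying 292 synthetic 15-mer peptides mined from the S. cerevisiae proteome (cysteines replaced by serines). Binding was detected with anti-GST antibody, HRP secondary and chemiluminescence, quantified with Genespotter, and reported as normalized spot intensities averaged over biological replicates.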
# AgBbc1 = target: AgBbc1
# Procedure: as §1
# AgBem1-D1 = target: AgBem1-D1
# Procedure: as §1
# AgBzz1-D1 = target: AgBzz1-D1
# Procedure: as §1
# AgBzz1-D2 = target: AgBzz1-D2
# Procedure: as §1
# AgCyk3 = target: AgCyk3
# Procedure: as §1
# AgFus1 = target: AgFus1
# Procedure: as §1
# AgHof1 = target: AgHof1
# Procedure: as §1
# AgHse1 = target: AgHse1
# Procedure: as §1
# AgLsb1 = target: AgLsb1
# Procedure: as §1
# AgLsb4 = target: AgLsb4
# Procedure: as §1
# AgMyo5 = target: AgMyo5
# Procedure: as §1
# AgNbp2 = target: AgNbp2
# Procedure: as §1
# AgRvs167 = target: AgRvs167
# Procedure: as §1
# AgSho1 = target: AgSho1
# Procedure: as §1
# AgSla1-D1-D2 = target: AgSla1-D1-D2
# Procedure: as §1
# AgSla1-D3 = target: AgSla1-D3
# Procedure: as §1
# CaAbp1-D1 = target: CaAbp1-D1
# Procedure: as §1
# CaAbp1-D2 = target: CaAbp1-D2
# Procedure: as §1
# CaBbc1 = target: CaBbc1
# Procedure: as §1
# CaBem1-D1 = target: CaBem1-D1
# Procedure: as §1
# CaBzz1-D1 = target: CaBzz1-D1
# Procedure: as §1
# CaBzz1-D2 = target: CaBzz1-D2
# Procedure: as §1
# CaCyk3 = target: CaCyk3
# Procedure: as §1
# CaFus1 = target: CaFus1
# Procedure: as §1
# CaHof1 = target: CaHof1
# Procedure: as §1
# CaHse1 = target: CaHse1
# Procedure: as §1
# CaLsb1 = target: CaLsb1
# Procedure: as §1
# CaLsb4 = target: CaLsb4
# Procedure: as §1
# CaMyo5 = target: CaMyo5
# Procedure: as §1
# CaNbp2 = target: CaNbp2
# Procedure: as §1
# CaRvs167 = target: CaRvs167
# Procedure: as §1
# CaRvs167-3 = target: CaRvs167-3
# Procedure: as §1
# CaSho1 = target: CaSho1
# Procedure: as §1
# CaSla1-D1-D2 = target: CaSla1-D1-D2
# Procedure: as §1
# CaSla1-D3 = target: CaSla1-D3
# Procedure: as §1
# ScAbp1 = target: ScAbp1
# Procedure: as §1
# ScBbc1 = target: ScBbc1
# Procedure: as §1
# ScBem1-D1 = target: ScBem1-D1
# Procedure: as §1
# ScBzz1-D1 = target: ScBzz1-D1
# Procedure: as §1
# ScBzz1-D2 = target: ScBzz1-D2
# Procedure: as §1
# ScCyk3 = target: ScCyk3
# Procedure: as §1
# ScFus1 = target: ScFus1
# Procedure: as §1
# ScHof1 = target: ScHof1
# Procedure: as §1
# ScHse1 = target: ScHse1
# Procedure: as §1
# ScLsb1 = target: ScLsb1
# Procedure: as §1
# ScLsb2 = target: ScLsb2
# Procedure: as §1
# ScLsb3 = target: ScLsb3
# Procedure: as §1
# ScLsb4 = target: ScLsb4
# Procedure: as §1
# ScMyo3 = target: ScMyo3
# Procedure: as §1
# ScMyo5 = target: ScMyo5
# Procedure: as §1
# ScNbp2 = target: ScNbp2
# Procedure: as §1
# ScPex13 = target: ScPex13
# Procedure: as §1
# ScRvs167 = target: ScRvs167
# Procedure: as §1
# ScSho1 = target: ScSho1
# Procedure: as §1
# ScSla1-D1-D2 = target: ScSla1-D1-D2
# Procedure: as §1
# ScSla1-D3 = target: ScSla1-D3
# Procedure: as §1
# SpAbp1-D1 = target: SpAbp1-D1
# Procedure: as §1
# SpBbc1 = target: SpBbc1
# Procedure: as §1
# SpBzz1-D1 = target: SpBzz1-D1
# Procedure: as §1
# SpBzz1-D2 = target: SpBzz1-D2
# Procedure: as §1
# SpCyk3 = target: SpCyk3
# Procedure: as §1
# SpHof1 = target: SpHof1
# Procedure: as §1
# SpHof1-2 = target: SpHof1-2
# Procedure: as §1
# SpHof1-3 = target: SpHof1-3
# Procedure: as §1
# SpHse1 = target: SpHse1
# Procedure: as §1
# SpLsb1 = target: SpLsb1
# Procedure: as §1
# SpLsb4 = target: SpLsb4
# Procedure: as §1
# SpMyo1 = target: SpMyo1
# Procedure: as §1
# SpNbp2 = target: SpNbp2
# Procedure: as §1
# SpPex13 = target: SpPex13
# Procedure: as §1
# SpRvs167 = target: SpRvs167
# Procedure: as §1
# SpSla1-D1-D2 = target: SpSla1-D1-D2
# Procedure: as §1
# SpSla1-D3 = target: SpSla1-D3
# Procedure: as §1
binder,measurement,setting,value
RRTRLRPPTPLSQLL,SPOT peptide array binding signal intensity,AgAbp1,31.5
same,SPOT peptide array binding signal intensity,AgBbc1,145
same,SPOT peptide array binding signal intensity,AgBem1-D1,113
same,SPOT peptide array binding signal intensity,AgBzz1-D1,80.8
same,SPOT peptide array binding signal intensity,AgBzz1-D2,45.5
same,SPOT peptide array binding signal intensity,AgCyk3,1.5
same,SPOT peptide array binding signal intensity,AgFus1,1120
same,SPOT peptide array binding signal intensity,AgHof1,123
same,SPOT peptide array binding signal intensity,AgHse1,866
same,SPOT peptide array binding signal intensity,AgLsb1,154
same,SPOT peptide array binding signal intensity,AgLsb4,100
same,SPOT peptide array binding signal intensity,AgMyo5,1.75
same,SPOT peptide array binding signal intensity,AgNbp2,204
same,SPOT peptide array binding signal intensity,AgRvs167,15.2
same,SPOT peptide array binding signal intensity,AgSho1,64
same,SPOT peptide array binding signal intensity,AgSla1-D1-D2,93
same,SPOT peptide array binding signal intensity,AgSla1-D3,5
same,SPOT peptide array binding signal intensity,CaAbp1-D1,218
same,SPOT peptide array binding signal intensity,CaAbp1-D2,133
same,SPOT peptide array binding signal intensity,CaBbc1,333
same,SPOT peptide array binding signal intensity,CaBem1-D1,192
same,SPOT peptide array binding signal intensity,CaBzz1-D1,233
same,SPOT peptide array binding signal intensity,CaBzz1-D2,76.8
same,SPOT peptide array binding signal intensity,CaCyk3,88.5
same,SPOT peptide array binding signal intensity,CaFus1,1050
same,SPOT peptide array binding signal intensity,CaHof1,7.63e-06
same,SPOT peptide array binding signal intensity,CaHse1,60.6
same,SPOT peptide array binding signal intensity,CaLsb1,0.5
same,SPOT peptide array binding signal intensity,CaLsb4,307
same,SPOT peptide array binding signal intensity,CaMyo5,4
same,SPOT peptide array binding signal intensity,CaNbp2,512
same,SPOT peptide array binding signal intensity,CaRvs167,40.8
same,SPOT peptide array binding signal intensity,CaRvs167-3,16.5
same,SPOT peptide array binding signal intensity,CaSho1,526
same,SPOT peptide array binding signal intensity,CaSla1-D1-D2,574
same,SPOT peptide array binding signal intensity,CaSla1-D3,12.9
same,SPOT peptide array binding signal intensity,ScAbp1,70.5
same,SPOT peptide array binding signal intensity,ScBbc1,61.6
same,SPOT peptide array binding signal intensity,ScBem1-D1,111
same,SPOT peptide array binding signal intensity,ScBzz1-D1,42
same,SPOT peptide array binding signal intensity,ScBzz1-D2,26.2
same,SPOT peptide array binding signal intensity,ScCyk3,83.8
same,SPOT peptide array binding signal intensity,ScFus1,722
same,SPOT peptide array binding signal intensity,ScHof1,4.5
same,SPOT peptide array binding signal intensity,ScHse1,1120
same,SPOT peptide array binding signal intensity,ScLsb1,63
same,SPOT peptide array binding signal intensity,ScLsb2,5.5
same,SPOT peptide array binding signal intensity,ScLsb3,1130
same,SPOT peptide array binding signal intensity,ScLsb4,37.8
same,SPOT peptide array binding signal intensity,ScMyo3,≤ 0
same,SPOT peptide array binding signal intensity,ScMyo5,4.12
same,SPOT peptide array binding signal intensity,ScNbp2,727
same,SPOT peptide array binding signal intensity,ScPex13,16.2
same,SPOT peptide array binding signal intensity,ScRvs167,148
same,SPOT peptide array binding signal intensity,ScSho1,1180
same,SPOT peptide array binding signal intensity,ScSla1-D1-D2,2070
same,SPOT peptide array binding signal intensity,ScSla1-D3,3.38
same,SPOT peptide array binding signal intensity,SpAbp1-D1,20.5
same,SPOT peptide array binding signal intensity,SpBbc1,14.8
same,SPOT peptide array binding signal intensity,SpBzz1-D1,486
same,SPOT peptide array binding signal intensity,SpBzz1-D2,≤ 0
same,SPOT peptide array binding signal intensity,SpCyk3,4
same,SPOT peptide array binding signal intensity,SpHof1,406
same,SPOT peptide array binding signal intensity,SpHof1-2,61.6
same,SPOT peptide array binding signal intensity,SpHof1-3,610
same,SPOT peptide array binding signal intensity,SpHse1,460
same,SPOT peptide array binding signal intensity,SpLsb1,87.8
same,SPOT peptide array binding signal intensity,SpLsb4,615
same,SPOT peptide array binding signal intensity,SpMyo1,12.1
same,SPOT peptide array binding signal intensity,SpNbp2,184
same,SPOT peptide array binding signal intensity,SpPex13,12.8
same,SPOT peptide array binding signal intensity,SpRvs167,24.8
same,SPOT peptide array binding signal intensity,SpSla1-D1-D2,53
same,SPOT peptide array binding signal intensity,SpSla1-D3,8
